FMDV RLuc: antivirals against foot and mouth disease virus replicon; FMDV replicon cells, Renilla luciferase signal; Potency, µM (top dose mostly 57.5 µM), for the others: top-dose activity change, negative = inhibition, most hits filed as inhibitors; hit rate 0.32% among 120,000; AID 1745857; also: nearly all actives have a fitted effect of over 55% in size
FMDV antiviral: FMDV antiviral activity by firefly signal; Potency, µM (series often up to 57.5 µM), without a hit: at the top dose activity change, negative = inhibition, most hits filed as inhibitors; FMDV antiviral cell assay, firefly luciferase signal; hit rate 0.23% among 120,000; AID 1745856; also: nearly all actives have a fitted effect of over 60% in size
* hit, by the source's call; ? = inconclusive; [ ] = another dose, or the depositor's remark. Most compounds without a hit are left out; they make up all but 0.45% or so of the library. Calls follow the shape of the full dose curve. % is scaled to controls: 0 for no effect and ±100 for the full control effect; potency is read from the fitted curve at half-maximal effect.

SMILES	FMDV RLuc	FMDV antiviral
O=C(O)c1ccc(C2SCCCS2)cc1	-1%[1.06 µM]	0%
CC(C)(C)c1ccc(NC(=O)c2ccc(CN3CCCC3=O)cc2)cc1	22µM*	?
CCOc1ccc(Br)cc1S(=O)(=O)Nc1ccc(-c2cn3ccc(C)nc3n2)cc1	83%	2%
Cc1c(Cl)cccc1NC(=O)CCNC(=O)CCC(=O)c1cccs1	-2%	1%
CCOc1ccc(OC(=O)c2c(-c3ccccc3Cl)noc2C)cc1	?	28µM*
CC(=O)c1cn(CCOc2ccccc2F)c2ccccc12	8.9µM*	?
CCCNC(=O)c1cc2cc(N(C)S(C)(=O)=O)ccc2s1	-28%	65%
CC(C)c1ccc(C(=O)NN)cc1	17%	188%
Cc1cc(OCc2nn[nH]n2)c2c(C)cc(=O)oc2c1	-16%	-2%
COc1ccc(N2CCN(C(=O)CCc3c(C)nc4cc(-c5ccc(Cl)cc5)nn4c3C)CC2)cc1	-5%	32µM*
O=C(Nc1ccc(O)c(-c2nc3ccccc3o2)c1)c1ccc(F)cc1	-2%	-4%
CCOC(=O)N1CCc2c(sc(NCc3ccc(OC)c(OC)c3OC)c2C(=O)Nc2ccc(OC)cc2OC)C1	9%	-26%
CCOc1ccc(-c2nc(CSCC(=O)N3CCN(c4cccc(C(F)(F)F)c4)CC3)c(C)o2)cc1	?	28µM*
Cc1cccc(N2CCN(S(=O)(=O)c3csc(C(N)=O)c3)CC2)c1C	8.9µM*	13µM*
O=C(Nc1ccc(SCc2cccnc2)cc1)c1ccc2c(c1)OCCCO2	18µM*	?
CC1c2ccsc2CCN1C(=O)CNC(=O)c1ccc(Cl)cc1 (stereo not given)	4%	21%
CCOc1cc(C(=O)O)cc(-c2ccccc2)c1OC	0%	0%
O=C(CSc1ccc2c(c1)OCCO2)c1ccc(Br)cc1	0%	0%
CCCCOc1ccc(C(=O)Nc2ccc3c(c2)N(C(C)=O)CCC3)cc1	-12%	1.3µM*
O=C(c1cc2c(Cl)nc3ccccc3c2s1)N1CCCCC1	5%	64%
N#Cc1c(NC(=O)c2cc(=O)c3ccccc3o2)sc2c1CCCC2	1%	138%
COc1ccc(Cl)cc1NC(=O)Cn1nc(-c2ccc(C)c(C)c2)ccc1=O	15%	7%
CCCCOc1ccc(C(=O)NCCS(=O)(=O)N2CCN(c3ccccc3OC)CC2)cc1	?	18µM*
COc1ccc(CNCCc2c(C)[nH]c3ccc(OC)cc23)c(F)c1	7.1µM*	8.9µM*
O=C(Nc1ccc(N2CCCCC2)cc1)c1nn(-c2ccccc2)c(=O)c2ccccc12	-1%	25%
SMILES	FMDV RLuc	FMDV antiviral
O=C(COc1ccc(Cl)cc1Cl)Nc1ccc2c(c1)CCN2C(=O)c1cccnc1	7%	65%
CCOc1ccc(NC(=O)c2cccc(CN3CCCC3=O)c2)cc1	-3%	73%
COc1ccc(OC)c(C2=NOC(C(=O)Nc3ccc(OC(F)(F)F)cc3)C2)c1 (stereo not given)	70%	-10%
COc1ccc(C(=O)Nc2ccc(S(=O)(=O)N(Cc3ccccc3)c3ccccc3)cc2)cc1	5µM*	5µM*
CN(Cc1cccc2ccccc12)C(=O)Cc1cccc2cccnc12	32%	-18%
CCCCCCCCCCCCCC[N+](C)(C)Cc1ccccc1	25µM*	?
CCOc1ccccc1NC(=O)NCc1ccc2c(c1)CCN2C(=O)c1ccccc1	7.1µM*	8.9µM*
CCCCN(C)CCC(=O)Nc1ccc(F)cc1	-4%	1%
CC(=O)Nc1ccc(NC(=O)C2CCCN2c2ncnc3ccccc23)cc1 (stereo not given)	-6%	2%
Cc1cc(Nc2ccccc2)nc(Nc2ccc(NC(=O)c3ccc(Cl)cc3)cc2)n1	13µM*	14µM*
CCOc1ccc2nc(SCC(=O)N(Cc3ccccc3)C3CCS(=O)(=O)C3)[nH]c2c1 (stereo not given)	5%	2%
Cc1ccc(CCNc2ncnc3onc(C)c23)cc1	1.6µM*	1.8µM*
Cc1cc(C)cc(NC(=O)C(c2ccccc2)n2cnc3c2c(=O)n(C)c(=O)n3C)c1 (stereo not given)	22%	31%
Fc1ccc(-c2ccc(CNCC3CCNCC3)o2)cc1	-28%	-27%
CC12CC[C@H]3[C@@H](CCC4(O)CC(O)CCC34/C=N/O)C1(O)CCC2C1=CC(=O)OC1 (stereo not given in full)	1.8µM*	1.4µM*
COc1ccccc1OC(C)C(=O)Nc1ccc(OC)c2ncccc12 (stereo not given)	18%	14%
CCOC(=O)C1=C(N)Oc2c(oc(CO)cc2=O)C1c1cccc(F)c1 (stereo not given)	6%	13%
COc1cc(C=O)ccc1O	2%	-1%
COc1ccc(CNS(=O)(=O)c2ccc3c(c2)N(C)CCS3)cc1	-27%	-18%
CN1CCN(c2ccc(C#N)cc2)CC1	13%[1.06 µM]	2.8µM*
CC(=O)C1=C(C)Oc2ncn3nc(COc4cccc(C)c4C)nc3c2C1c1ccco1 (stereo not given)	-7%	-7%
O=C(Nc1ccncc1)c1ccc(-c2ccccc2)cc1	3.2µM*	-11%
CCCCN(Cc1ccccc1)c1ccc(NS(=O)(=O)c2ccc(CC)cc2)cc1C(=O)O	70%	11%
O=C(O)COc1ccc2c(=O)c(-c3ccccc3)coc2c1	7%	-32%
Cc1cc(F)ccc1NS(=O)(=O)c1cc(C(=O)O)cc2c1CCC2	45%	-1%
SMILES	FMDV RLuc	FMDV antiviral
CCN(CC)C(=O)Cn1c(=O)c2c(ncn2Cc2ccco2)n(Cc2ccccc2)c1=O	-1%	2%
CCOc1ccc(CCNc2ncnc3onc(C)c23)cc1OCC	2.5µM*	3.2µM*
C=CCNC(=O)CN1CCN(c2nc(-c3ccccc3)c3ccccc3n2)CC1	-9%	?
O=C(CCCCn1c(=O)[nH]c2ccsc2c1=O)N1CCN(c2cccc(C(F)(F)F)c2)CC1	9%	?
CCOc1ccc(-c2nc(CSCC(=O)N3CCN(c4ccc(F)cc4)CC3)c(C)o2)cc1	-5%	-1%
Cc1ccc2cc(C(=O)NCC3CCN(C(C)C)C3)[nH]c2c1 (stereo not given)	-9%	18%
O=c1cc(CN2CCN(Cc3ccccc3)CC2)c2cc(O)c(-c3ccccc3)cc2o1	-6%	4%
Cc1ccc(-c2csc(NC(=O)c3cnc4c(cnn4C(C)C)c3)n2)cc1C	?	11µM*
Cc1cccnc1NC(=O)CCc1ncc(-c2ccccc2)o1	47%	11%
CCOC(=O)C1=C(Nc2ccccc2)O/C(=C\c2ccc(OC(F)F)cc2OC(F)F)C1=O	?	10µM*
Cc1ccc(NS(=O)(=O)c2ccc(-c3cnc(C4CC4)o3)cc2)cc1F	135%	-26%
Cc1cc(N2CCCC2)nc(Nc2ccc(NS(=O)(=O)c3ccc(Br)cc3)cc2)n1	-17%	32µM*
COC(=O)c1ccccc1NC(=O)CN1C(=O)CN=C(c2ccccc2Cl)c2cc(Cl)ccc21	-10%	-29%
NC(=O)CCS(=O)(=O)CCN1CCCC1c1cccc(Cl)c1 (stereo not given)	10%	23%
COC(=O)c1cccc(NC(=O)COc2ccc3c(C)cc(=O)oc3c2)c1	6%	5%
Cc1ccc(S(=O)(=O)N2CCN(C(=O)c3cc4cc(C)ccc4nc3C)CC2)cc1	3%	14%
CCCCc1ccc(NC(=O)c2ccc3c(c2)CCN3S(=O)(=O)CC)cc1	25µM*	8.9µM*
CCC(C)c1ccc(-c2csc(NC(=O)c3cnc4c(c3)c(=O)n(C)c(=O)n4C)n2)cc1 (stereo not given)	-8%	119%
Clc1ccc(-c2csc3ncnc(Sc4nnc(C5CC5)o4)c23)cc1	20µM*	25µM*
Cc1cc(C)c([N+](=O)[O-])cc1[N+](=O)[O-]	-12%	9%
CN(C(=O)CSc1nc2ccc(NC(=O)COc3ccc(Cl)cc3)cc2s1)c1ccccc1	-13%	-19%
OB1Oc2ccccc2-c2ccccc21	-1%	7%
O=C1CN(Cc2ccc(F)c3cccnc23)CCN1	-12%	0%
